# Assay outcomes as filed in PubChem BioAssay.
# This is one part of a sample in which hits are shown more often than they occur.
# IDE exosite inh = insulin-degrading enzyme (human) exo-site inhibition. P14735. purified IDE, FL-6b probe fluorescence polarization; hits give low values. z-score at 20 µM. 17,000 compounds, 6.3% hits. AID 1259349;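 active = z-score of -3 or lower, meaning strong loss of probe binding signal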;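 also: His-tagged human IDE residues 42-1019 made in E. coli with 30 nM FL-6b probe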
# Starred values were filed as active, the others as inactive.
SMILES,IDE exosite inh
C/C=C/c1ccc(C2[C@@H]3CN(Cc4cccc(F)c4)C[C@H]2N3)cc1 (stereo not given in full),3.4
O=C(Cc1ccccn1)N1CCCCN2[C@H](CO)[C@H](c3ccc(-c4ccccc4F)cc3)[C@H]2C1,-4.4*
C/C=C/c1ccc(C2[C@@H]3CN(Cc4cccnc4)C[C@H]2N3)cc1 (stereo not given in full),-0.36
C/C=C/c1ccc([C@H]2[C@@H](CO)N3CCCCN(C(=O)Cc4cccnc4)C[C@@H]23)cc1,-0.18
O=C(Cc1ccccn1)N1CCCCN2[C@H](CO)[C@H](c3ccc(-c4ccc(F)cc4)cc3)[C@H]2C1,3.2
O=C(Cc1ccccn1)N1CCCCN2[C@H](CO)[C@@H](c3ccc(Br)cc3)[C@@H]2C1,1.7
O=C(Cc1ccccc1)N1CCCCN2[C@@H](CO)[C@H](c3ccc(-c4ccccc4)cc3)[C@@H]2C1,-0.0073
CCCC#Cc1ccc([C@H]2[C@@H](CO)N3CCCCN(C(=O)Cc4ccccn4)C[C@H]23)cc1,-1.4
OC[C@@H]1Nc2ccc(C#Cc3cccnc3)cc2[C@H]2NCC[C@@H]12,-0.33
O=C(Cc1ccccc1)N1CCCCN2[C@H](C1)[C@@H](c1ccc(C#Cc3ccccc3)cc1)[C@@H]2CO,-2.6
O=C(Cc1cccnc1)N1CCCCN2[C@H](C1)[C@H](c1ccc(/C=C/c3ccccc3)cc1)[C@@H]2CO,-5.5*
O=C1CNC[C@@H]2[C@H](c3ccc(Br)cc3)[C@H](CO)N12,-0.043
O=C(Cc1ccccn1)N1CCCCN2[C@H](CO)[C@H](c3ccc(Br)cc3)[C@@H]2C1,4.5
COc1ccc(C#Cc2ccc([C@@H]3[C@H]4CN(C(=O)Cc5ccncc5)CCCCN4[C@H]3CO)cc2)cc1,-0.35
CCCC#Cc1ccc([C@@H]2[C@@H](CO)N3CCCCN(C(=O)Cc4ccccn4)C[C@H]23)cc1,0.23
CC=Cc1ccc2n(c1=O)C[C@H]1[C@H](CO)[C@@H](C(=O)OC)[C@@H]2N1S(=O)(=O)c1ccccc1C (mixture of isomers),1.1
CN1[C@@H](CO)[C@@H]2c3ccccc3NC[C@@H]21,2.6
COc1ccc(C#Cc2ccc([C@H]3[C@@H](CO)N4CCCCN(C(=O)Cc5ccncc5)C[C@@H]34)cc2)cc1,-4.8*
O=C(Cc1ccncc1)N1CCCCN2[C@H](CO)[C@@H](c3ccc(C#CC4(O)CCCC4)cc3)[C@@H]2C1,0.2
C/C=C/c1ccc([C@@H]2[C@@H](CO)N3CCCCN(C(=O)Cc4cccnc4)C[C@H]23)cc1,1.3
Cc1ccccc1-c1ccc([C@@H]2[C@@H](CO)N3CCCCN(C(=O)Cc4ccccn4)C[C@@H]23)cc1,-9.5*
O=C(Cc1ccccn1)N1CCCCN2[C@H](C1)[C@@H](c1ccc(-c3ccc(F)cc3)cc1)[C@@H]2CO,4.4
COc1ccc(C#Cc2ccc([C@@H]3[C@H]4CN(C(=O)Cc5ccccc5)CCCCN4[C@H]3CO)cc2)cc1,2.8
COc1ccc(C#Cc2ccc([C@@H]3[C@@H](CO)N4CCCCN(C(=O)Cc5ccncc5)C[C@@H]34)cc2)cc1,0.35
COc1ccc(C#Cc2ccc([C@H]3[C@H](CO)N4CCCCN(C(=O)Cc5cccnc5)C[C@@H]34)cc2)cc1,-1.4
SMILES,IDE exosite inh
OC[C@@H]1Nc2ccc(C#Cc3cccnc3)cc2[C@@H]2NCC[C@H]12,1.6
O=C(Cc1ccccn1)N1CCCCN2[C@H](C1)[C@@H](c1ccc(Br)cc1)[C@@H]2CO,-0.067
COc1ccc(C#Cc2ccc([C@H]3[C@H]4CN(C(=O)Cc5cccnc5)CCCCN4[C@H]3CO)cc2)cc1,-4*
O=C(Cc1ccccn1)N1CCCCN2[C@H](C1)[C@H](c1ccc(Br)cc1)[C@@H]2CO,4.4
O=C(Cc1cccnc1)N1CCCCN2[C@H](CO)[C@H](c3ccc(/C=C/c4ccccc4)cc3)[C@@H]2C1,-11*
O=C(Cc1ccncc1)N1CCCCN2[C@H](C1)[C@@H](c1ccc(C#Cc3ccccc3F)cc1)[C@@H]2CO,-1.8
COc1ccc(C#Cc2ccc([C@@H]3[C@@H](CO)N4CCCCN(C(=O)Cc5cccnc5)C[C@@H]34)cc2)cc1,2.7
N#Cc1cccc(-c2ccc([C@H]3[C@@H](CO)N4CCCCN(C(=O)Cc5ccccc5)C[C@@H]34)cc2)c1,2.5
COCC#Cc1ccc([C@@H]2[C@H]3CN(C(=O)Cc4ccccn4)CCCCN3[C@H]2CO)cc1,-0.48
Cc1ccccc1-c1ccc([C@H]2[C@@H](CO)N3CCCCN(C(=O)Cc4ccccn4)C[C@H]23)cc1,-14*
N#Cc1cccc(-c2ccc([C@H]3[C@@H](CO)N4CCCCN(C(=O)Cc5ccccc5)C[C@H]34)cc2)c1,3.1
COc1cccc(-c2ccc([C@@H]3[C@H]4CN(C(=O)Cc5ccncc5)CCCCN4[C@H]3CO)cc2)c1,-0.67
O=C(O)[C@H]1[C@H](CO)[C@H]2Cn3c(ccc(C4=CCCCC4)c3=O)[C@@H]1N2C(=O)Cc1ccccn1,1.1
